Test results from PubChem BioAssay (NCI).
Compounds without any hit were thinned out: in the full panel of roughly 83,000, 20% have a hit.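 Method: cells in 96-well plates; compound added at one concentration; 48 h incubation; percent growth measured; values under 10 scored active.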 Unmarked numbers belong to inactive results. The source made the active and inactive calls.

Columns and labels:
Assay in all cases: NCI-60 one-dose screen, 48 h (100 = growth as untreated, 0 = no growth, -100 = all killed)
Conditions in all cases: 10 µM
NCI-H23 lung = tested on: NCI-H23 lung
NCI-H226 lung = tested on: NCI-H226 lung
NCI-H322M lung = tested on: NCI-H322M lung
HOP-62 NSCLC = tested on: HOP-62 NSCLC
NCI-H460 lung = tested on: NCI-H460 lung
HOP-92 NSCLC = tested on: HOP-92 NSCLC
NCI-H522 lung = tested on: NCI-H522 lung
A549/ATCC NSCLC = tested on: A549/ATCC NSCLC
786-0 renal = tested on: 786-0 renal
COLO 205 colon = tested on: COLO 205 colon
DU-145 prostate = tested on: DU-145 prostate
MALME-3M melanoma = tested on: MALME-3M melanoma
MDA-MB-231 breast = tested on: MDA-MB-231 breast
RXF 393 renal = tested on: RXF 393 renal
SF-268 CNS = tested on: SF-268 CNS
SF-295 CNS = tested on: SF-295 CNS
SF-539 CNS = tested on: SF-539 CNS
UACC-257 melanoma = tested on: UACC-257 melanoma
M14 melanoma = tested on: M14 melanoma
K-562 leukemia = tested on: K-562 leukemia

Structure (SMILES) | growth (NCI-H23 lung) | growth (NCI-H226 lung) | growth (NCI-H322M lung) | growth (HOP-62 NSCLC) | growth (NCI-H460 lung) | growth (HOP-92 NSCLC) | growth (NCI-H522 lung) | growth (A549/ATCC NSCLC) | growth (786-0 renal) | growth (COLO 205 colon) | growth (DU-145 prostate) | growth (MALME-3M melanoma) | growth (MDA-MB-231 breast) | growth (RXF 393 renal) | growth (SF-268 CNS) | growth (SF-295 CNS) | growth (SF-539 CNS) | growth (UACC-257 melanoma) | growth (M14 melanoma) | growth (K-562 leukemia)
COc1ccc2[nH]c(O)c(N=NC(=O)c3cc(-c4ccc(C)cc4)nc4ccccc34)c2c1 | 86% | 90.6% | 102% | 102% | 95.8% | 97.8% | 99.5% | 87.2% | 97.2% | 112% | 90.8% | 103% | 98.3% | 92.4% | 80.2% | 108% | 92.3% | 91.2% | 99.1% | –
CN1CCN(c2ccc(Nc3nc(N4CCN(S(=O)(=O)c5ccc(Cl)cc5)CC4)c4sccc4n3)cc2)CC1 | 46.6% | -22.2% (active) | 74.5% | 71.4% | -70.6% (active) | 69.1% | -82.7% (active) | 22% | -62.9% (active) | -77.9% (active) | -60.8% (active) | -97.6% (active) | -86.3% (active) | -95.7% (active) | 52.9% | -78% (active) | -100% (active) | -87.1% (active) | -60.6% (active) | –
Cc1ccn2c(C(=O)c3ccccc3)cc(-c3cc(-c4ccc(N(C)C)cc4)c(C#N)c(N)n3)c2c1 | 46.1% | 16.7% | 75.1% | 53.1% | – | 23.6% | 79.4% | 45.9% | 21% | 66.2% | 56.4% | 63.6% | 25.7% | – | 61.2% | 69.3% | -62.1% (active) | 85.7% | 81.3% | 70.9%
Cc1nc(Nc2nc(C)c3ccc(OCCN4CCOCC4)cc3n2)[nH]c(=O)c1C | -66.6% (active) | -47.2% (active) | -10.8% (active) | -34.5% (active) | – | 3.9% (active) | -52.3% (active) | 6.61% (active) | -25.1% (active) | 0.287% (active) | 14.9% | -69.8% (active) | -67.1% (active) | -78% (active) | 9.74% (active) | -29.3% (active) | -61.7% (active) | -14.9% (active) | 18% | 14.1%
O=C(Nc1nc2ccc([N+](=O)[O-])cc2s1)Nc1cc(Cl)ccc1I | -53.2% (active) | -50.9% (active) | -9.64% (active) | -44% (active) | – | -32.5% (active) | -52.8% (active) | -9.31% (active) | -49.4% (active) | -98.1% (active) | 17.3% | -41% (active) | -37% (active) | -44.8% (active) | 1.99% (active) | -71% (active) | -74.3% (active) | -36.5% (active) | -52.7% (active) | -5.74% (active)
COc1ccc2nc(Nc3cccc(NC(=O)c4ccc(CN5CCN(C)CC5)c(C(F)(F)F)c4)c3)ccc2c1 | -94.9% (active) | -46.9% (active) | -64% (active) | -77.6% (active) | – | -57% (active) | -85.7% (active) | -54.7% (active) | -55.3% (active) | -90.3% (active) | -32.8% (active) | -91.8% (active) | -82.7% (active) | -75.7% (active) | -55.2% (active) | -97.7% (active) | -99.8% (active) | -83.9% (active) | -50.1% (active) | -70.8% (active)
CN1C(=O)/C(=C/c2ccc3ncsc3c2)NC1=NC12CC3CC(CC(O)(C3)C1)C2 | -21.1% (active) | -1.04% (active) | 9.71% (active) | – | 9.92% (active) | 22.1% | -46.8% (active) | 16.7% | 11.1% | -37.9% (active) | 12.2% | -15% (active) | 0.441% (active) | -22.7% (active) | 24.5% | 14.1% | -32.1% (active) | -17% (active) | 36.9% | 11.9%
CCCSc1nc(NC2CC2)c(C#N)c(-c2ccc(OC)cc2)n1 | 96.4% | 99.4% | 89.3% | 84.6% | – | 77.7% | 93.3% | 71.8% | 77.1% | 134% | 98.1% | 134% | 85% | – | 80.9% | 78.7% | 85.6% | 107% | 129% | 92.4%
CN1C(=O)N(C)C2SC(N/N=C/c3cccs3)=NC21 (stereo not given) | 38.4% | 68.2% | 69.3% | 37.7% | – | 55.6% | -14.6% (active) | 44.2% | 37.3% | 26.8% | 49.5% | 24.6% | 27.3% | – | 35.7% | 7.99% (active) | 4.32% (active) | 50.3% | 7.65% (active) | 11.8%
N#Cc1ccc(-c2nn(-c3ccc(C(=O)O)cc3)cc2CNc2cccc(Br)c2)cc1 | 10.6% | 44.4% | 85.5% | 42% | – | 56.5% | 73.4% | 55.7% | 45% | 117% | 76.8% | 95.6% | 89.4% | – | 51.7% | 42.5% | 38.6% | 65.7% | 37.2% | 46.3%
COc1ccc2c(c1)N=C(C(=O)O)/C2=C/c1sc(Nc2ccc(O)cc2)nc1O | 71.6% | 54.8% | 92.5% | 80.9% | – | 68.3% | 33.7% | 96.2% | 78.9% | 89.2% | 94.1% | 50.7% | 63.7% | – | 78.1% | 76.5% | 52.1% | 81.3% | 72.3% | 29.1%
O=C1Nc2ccc(F)cc2/C1=C/c1cccc(OCc2ccccc2)c1 | 24.8% | 35.3% | 47.6% | 48.4% | – | 18.8% | 5.02% (active) | 41.8% | 33.7% | 34.1% | 30.4% | 32.3% | – | -15.9% (active) | 29.9% | 35.4% | 19.8% | 26.6% | 17.3% | 6.34% (active)
O=C1CCC(N2Cc3c(NCc4ccc(-c5ccccc5)cc4)cccc3C2=O)C(=O)N1 (stereo not given) | 72.9% | 55.1% | 77.2% | 74.4% | – | 24.3% | 82.7% | 71.6% | 70.8% | 82% | 85% | 15.2% | 22.2% | – | 68.1% | 81.9% | 58.4% | 103% | 75.4% | 72.4%
Cc1ccc(C(=O)N/C(=C2/OCCN2C)[P+](c2ccccc2)(c2ccccc2)c2ccccc2)cc1 | 85.1% | 92.9% | 100% | 96.9% | – | 60.3% | 57.8% | 97.8% | 103% | 57.9% | 84.9% | 63.6% | 65.6% | – | 92.7% | 87.3% | 91.4% | 49.6% | 82.9% | 50.4%
COc1ccc(CN2[C@@H](C(=O)NCc3ccc(C(=O)NO)cc3)Cc3c([nH]c4ccccc34)[C@@H]2C2CC2)cc1 | 21.3% | 50.8% | 42% | 24% | – | -3.87% (active) | -17% (active) | 40.3% | 28.4% | -40.3% (active) | 15.8% | 12.8% | 5.56% (active) | – | 20.9% | 3.12% (active) | 15.3% | 36.3% | 16.1% | 6.95% (active)
C=CC(=O)Nc1ccc(C(=O)/C=C/c2ccc(N(C)CCF)cc2)c(O)c1 | -26.7% (active) | -11% (active) | 25.6% | -27.5% (active) | – | -3.32% (active) | -76.9% (active) | -60.7% (active) | -42.2% (active) | -69.1% (active) | -51.2% (active) | -50.1% (active) | 17% | -82.4% (active) | -19.7% (active) | -4.58% (active) | -81.5% (active) | -61.6% (active) | -56.3% (active) | 9.77% (active)
